For 15 compounds, Potency results are on record in PubChem BioAssay (NCATS).

Records with an inconclusive call do not appear. Calls of active or inactive are those of the source. The call rests on the fitted dose curve; in most records, active means well fitted inhibition curve with a large enough effect; inconclusive means small, poorly fitted or top-dose-only effect; inactive means flat fitted curve, though single readings scatter.

Experiment in all cases: qHTS profiling for inhibitors of Plasmodium falciparum proliferation (AID 504749); further: nearly all actives have a fitted effect of over 60% in size
What all share (conditions): P. falciparum in erythrocytes, SYBR Green DNA, 72 h; series mostly up to 28.7 µM

For assay [1], the system named is 7G8. An outline of the steps:
(§1)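 Parasite proliferation within erythrocytes, 72 h exposure. Endpoint: SYBR Green I fluorescence after overnight lysis at room temperature. Controls: 0.29 uM artemisinin, DMSO.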

Assay [2] concerns AA1029. An outline of the steps: as §1
Assay [3] deals with AS120. An outline of the steps: as §1
In assay [4] the test system is ATS189. Put shortly: as §1
For assay [5], the system named is ATS95. An outline of the steps:
as §1

Assay [6] has as its system C2A. An outline of the steps: as §1
Assay [7] has as its system CP185. Put shortly: as §1
In assay [8] the test system is CP191. Put shortly: as §1
Assay [9] deals with CP194. Put shortly: as §1
The test system of assay [10] is CP201. An outline of the steps:
as §1

Assay [11] concerns CP215. An outline of the steps: as §1
The test system of assay [12] is CP217. Put shortly:
as §1

In assay [13] the test system is CP237. An outline of the steps: as §1
Assay [14] deals with CP238. Put shortly: as §1
Assay [15] has as its system CP247. An outline of the steps:
as §1

Assay [16] deals with CP250. An outline of the steps: as §1
The test system of assay [17] is CP252. Put shortly: as §1
The subject of assay [18] is CP192. Put shortly:
as §1

In assay [19] the test system is CP203. Put shortly: as §1
Assay [20] concerns CP211. Put shortly: as §1
Potency means the concentration at half of the fitted maximal effect.

As for `CC(=O)[O][Al][O]C(C)=O`, the Potency entry in assay [1], in assay [2], in assay [3], in [4], in [5] and in assay [6] was “inactive” in each case. Further, the Potency result in assay [7], in assay [8], in [9], in assay [10], in [11] and in [12] was “inactive” in each case. Further, the Potency result in [13], in assay [14], in assay [15], in assay [16] and in assay [17] was “inactive” throughout.
For `O=C(OCc1ccccc1)c1cccnc1`, the Potency entry in assay [1], in [2], in assay [3], in assay [4], in [5] and in assay [6] was “inactive” throughout. Besides, the Potency entry in assay [7], in assay [18], in [10], in [19], in assay [20] and in assay [12] was “inactive” in each case. In addition, the Potency entry in [13], in assay [14], in [15], in assay [16] and in assay [17] was “inactive” in each case.
For `Cc1cc2nc3c(=O)[nH]c(=O)nc-3n(C[C@H](O)[C@H](O)[C@H](O)COP(=O)(O)OP(=O)(O)OC[C@H]3O[C@@H](n4cnc5c(N)ncnc54)[C@H](O)[C@@H]3O)c2cc1C`, the Potency result in [1], in assay [2], in assay [3], in assay [4], in assay [5] and in assay [6] was “inactive” throughout. Besides, the Potency result in assay [7], in [8], in assay [18], in assay [9], in assay [10] and in assay [19] was “inactive” each time. Moreover, the Potency entry in assay [20], in assay [11], in assay [12], in assay [13], in assay [14] and in assay [16] was “inactive” each time. For the same compound, the Potency entry in assay [17] was “inactive”.
For `CC1CC(OC(=O)C(O)c2ccccc2)CC(C)(C)C1` (stereo unspecified), the Potency result in assay [1], in [2], in assay [3], in [4], in assay [5] and in [6] was “inactive” in each case. Besides, the Potency entry in assay [7], in [8], in [9], in assay [10], in assay [19] and in assay [20] was “inactive” throughout. Besides, the Potency entry in [11], in assay [12], in assay [13], in assay [14], in assay [15] and in [16] was “inactive” each time. The Potency entry in assay [17] is “inactive”.
For the compound `COc1ccc(C(=O)c2ccc(C)cc2)c(O)c1`, the Potency result in assay [1], in assay [2], in assay [3], in assay [4], in assay [5] and in assay [6] was “inactive” throughout. In addition, the Potency result in assay [7], in [8], in assay [18], in [9], in assay [10] and in assay [19] was “inactive” throughout. For the same compound, the Potency result in assay [11], in assay [12], in assay [13], in assay [14], in assay [15] and in assay [16] was “inactive” throughout. In addition, in assay [17], the Potency result is “inactive”.
Take `CCCOc1cc(N)ccc1C(=O)OCCN(CC)CC`: the Potency result in [1], in assay [2], in [3], in assay [4], in assay [5] and in assay [6] was “inactive” in each case. Moreover, the Potency entry in [7], in [8], in [18], in assay [9], in [10] and in [19] was “inactive” each time. For the same compound, the Potency result in assay [11], in assay [12], in [13], in [14], in assay [16] and in assay [17] was “inactive” each time.
With `CSCCC(N)C(=O)O` (stereo unspecified), the Potency result in assay [1], in assay [2], in [3], in [4], in [5] and in assay [6] was “inactive” in each case. For the same compound, the Potency entry in [7], in assay [8], in assay [18], in assay [12], in [13] and in assay [14] was “inactive” each time. Also, the Potency entry in assay [15], in assay [16] and in [17] was “inactive” throughout.
In the case of `c1ccc2c(c1)OCC(CN1CCCCC1)O2` (stereo unspecified), the Potency result in [1], in assay [2], in assay [3], in assay [4], in assay [5] and in assay [6] was “inactive” in each case. The Potency entry in assay [7], in assay [8], in [18], in assay [9], in assay [10] and in assay [19] was “inactive” in each case. In addition, the Potency entry in assay [20], in [11], in assay [12], in assay [14], in assay [15] and in assay [16] was “inactive” throughout. Besides, the Potency entry in assay [17] is “inactive”.
For the compound `Cc1ncc(C[n+]2csc(CCO)c2C)c(N)n1`, the Potency entry in assay [1], in assay [2], in assay [3], in [4], in [5] and in [6] was “inactive” each time. In addition, the Potency entry in assay [7], in assay [8], in assay [18], in assay [9], in assay [10] and in [19] was “inactive” in each case. In addition, the Potency entry in [20], in assay [12], in [13], in assay [14], in assay [15] and in [16] was “inactive” throughout. Also, the Potency result in assay [17] is “inactive”.
As for `CCN(CC)CCCC(C)Nc1cc(/C=C/c2ccccc2Cl)nc2cc(Cl)ccc12` (stereo unspecified), the Potency was 0.794 µM (active) in assay [1]; 2.24 µM (active) in assay [2]; 2 µM (active) in [3]; 3.55 µM (active) in assay [4]; 2.51 µM (active) in assay [5]; 1.12 µM (active) in assay [6]. In addition, the Potency in assay [7] was 2.82 µM (active); in [8], 1.26 µM (active); in assay [9], 12 µM (active); in [10], 4.78 µM (active); in assay [19], 10.7 µM (active); in assay [20], 15.1 µM (active). The Potency was 13.5 µM (active) in assay [11]; 3.16 µM (active) in [12]; 1.78 µM (active) in assay [13]; 4.47 µM (active) in assay [14]; 3.55 µM (active) in assay [15]; 1.26 µM (active) in assay [16].
Regarding `CCN(CC)CCOc1ccc2nc(N(C)C)sc2c1`, the Potency entry in assay [1], in assay [2], in [3], in assay [4], in assay [5] and in assay [6] was “inactive” in each case. The Potency entry in assay [7], in assay [8], in assay [18], in [9], in [10] and in assay [19] was “inactive” each time. Moreover, the Potency entry in assay [20], in [12], in [13], in [14], in assay [15] and in assay [16] was “inactive” in each case. In addition, the Potency entry in [17] was “inactive”.
Consider `Cc1cc(C(=O)NCCc2ccc(S(=O)(=O)NC(=O)NN3CCCCCC3)cc2)no1`, for which the Potency entry in assay [1], in assay [2], in assay [3], in assay [4], in assay [5] and in assay [6] was “inactive” throughout. The Potency result in [7], in assay [8], in assay [18], in assay [9], in assay [10] and in [19] was “inactive” in each case. Further, the Potency result in [11], in assay [12], in assay [13], in [14], in [15] and in assay [16] was “inactive” each time. The Potency result in [17] is “inactive”.
For the compound `O=C1NCCN1c1ncc([N+](=O)[O-])s1`, the Potency result in assay [1], in assay [2], in [3], in [4], in [5] and in assay [6] was “inactive” each time. The Potency entry in assay [7], in assay [8], in assay [18], in [9], in assay [19] and in assay [20] was “inactive” each time. Besides, the Potency result in assay [11], in assay [12], in assay [13], in assay [14], in assay [15] and in [16] was “inactive” throughout. Also, the Potency entry in assay [17] is “inactive”.
As to `C[C@H](N)C(=O)N[C@@H](C)P(=O)(O)O`, the Potency result in assay [1], in assay [2], in assay [3], in assay [4], in assay [5] and in [6] was “inactive” throughout. Also, the Potency entry in assay [7], in [8], in assay [18], in assay [9], in assay [10] and in assay [19] was “inactive” throughout. In addition, the Potency entry in assay [20], in [12], in assay [13], in assay [14], in [15] and in assay [16] was “inactive” in each case. In addition, in assay [17], the Potency entry is “inactive”.
Regarding `Cn1cc(NC(=O)c2cc(NC(=O)c3cc(NC=O)cn3C)cn2C)cc1C(=O)NCCC(=N)N`, the Potency was 0.316 µM (active) in [1]; 7.08 µM (active) in assay [2]; 7.08 µM (active) in assay [3]; 11.2 µM (active) in assay [4]; 6.31 µM (active) in assay [5]; 7.94 µM (active) in [6]. In addition, the Potency in assay [7] is 11.2 µM (active); in assay [8], 10 µM (active); in [19], 12 µM (active); in [12] it was 7.08 µM (active); in assay [13] it was 8.91 µM (active); in assay [14], 11.2 µM (active). The Potency in [15] is 6.31 µM (active); in assay [16], 7.94 µM (active); in assay [17], 8.91 µM (active).
